Assay [1] in a line: Cell Viability - Jurkat (AID 426;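 active = dose-dependent loss of cell ATP signal giving a full or clear fitted curve, ranked by lower potency value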;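 also: potency is read from the fitted curve at half-maximal effect; cells exposed to compound for 40 hours at 37 °C before ATP read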). The following applies: qHTS. The method, boiled down:
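Cytotoxicity was scored as loss of cellular ATP, measured by luciferase-based luminescence, in Jurkat clone E6-1 cells after 40 h compound treatment; tamoxifen and doxorubicin served as positive controls.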
(In general: In qHTS, concentration-response curves come from the screen itself.)

A short description of assay [2]: Cell Viability - Hek293 (AID 427;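 active = compounds whose dose-response curve shows a full or clear partial loss of cell viability, called from curve shape rather than a numeric limit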;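 also: potency is read from the fitted curve at half-maximal effect; cells exposed to compound for 40 hours at 37 °C before reading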). Conditions: qHTS. The method, boiled down: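 Luminescent ATP read-out (CellTiter-Glo, 20 min RT) after 40 hr compound exposure at 37 °C in complete medium. Signal normalized to DMSO (basal) and 100 uM tamoxifen (100% inhibition); concentration-response fitted with the standard Hill equation to give AC50.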
Assay [3] is described as follows: Cell Viability - SH-SY5Y (AID 544).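 Also: cells exposed to compound for 40 hours; nearly all actives have a fitted effect of over 55% in size.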 Also: potency is read from the fitted curve at half-maximal effect.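 As to viability change, negative = cytotoxic: 0% = DMSO alone and -100% = 100 µM tamoxifen.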 The following applies: SH-SY5Y neuroblastoma cell viability; viability change, negative = cytotoxic: at 92.2 µM (top of the series). In a few lines:
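Quantitative HTS in SH-SY5Y neuroblastoma cells, 40 hr treatment at 37 °C, ATP content by luciferase luminescence; AC50 from Hill fits.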

A short description of assay [4]: Cell Viability - Mesenchymal (AID 546).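 Also: cells exposed to compound for 40 hours before reading; 0% = DMSO only and -100% = 100 µM tamoxifen.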 The following applies: mesenchymal cells viability, qHTS; series mostly up to 91.7 µM. The method, boiled down: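 CellTiter-Glo luminescence (intracellular ATP, 20 min room temperature) after 40 hr compound exposure at 37 °C of 1000 glomerulus-derived human kidney mesenchymal cells/well; AC50 values obtained by fitting qHTS concentration-response data to the Hill equation.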

The target of assay [5] is Cytochrome P450 3A4 (Homo sapiens) (UniProt P08684). The experiment in a line: qHTS Assay for Inhibitors and Substrates of Cytochrome P450 3A4 (AID 884). Also: nearly all actives have a fitted effect of over 50% in size. Also: potency is read from the fitted curve at half-maximal effect. Conditions: recombinant CYP3A4, Luciferin-PPXE luminescence; series mostly up to 57.1 µM. The method, boiled down:
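Luminescent readout of luciferin produced by CYP3A4 (20 nM) dealkylation of Luciferin-PPXE, 25 uM (its KM). NADPH-driven reaction ran 60 min at RT after 10 min compound preincubation; data scaled to 57 uM ketoconazole as 100% inhibition.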

Assay [6] can be described thus: MultiTox-Fluor Cytotoxicity Assay - LYMP1-002 - Dead Cells (AID 960).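 Also: 0% = DMSO and 100% = tetraoctylammonium bromide; nearly all actives have a fitted effect of over 60% in size.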 Conditions: LYMP1-002 lymphoblastoid cells, dead-cell protease fluorescence; series mostly up to 46.1 µM. In a few lines: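 Concentration-dependent increases in membrane-leaked protease activity are quantified in LYMP1-002 cells after 16 hr treatment; values are normalized against DMSO and tetraoctylammonium bromide (15 uM) controls and AC50 derived by Hill modeling.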

Assay [7] in a line: Cell Viability - LYMP2-005 (AID 967).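 Also: plate controls were DMSO only for no effect and 92 µM tetraoctylammonium bromide control for full effect.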 The following applies: LYMP2-005 lymphoblastoid cell viability; series mostly up to 92.2 µM. In a few lines: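 Human lymphoblastoid LYMP2-005 cells, 2,500 per well in complete medium, rested 5 h at 37C then compound-treated 24 h at 37C. Intracellular ATP read by CellTiter-Glo luminescence after 30 min at room temperature; AC50 from Hill-equation fits of concentration-response data.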

Assay [8] can be described thus: Cell Viability - LYMP2-019 (AID 973).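 Also: 0% = DMSO alone and full effect = 92 µM tetraoctylammonium bromide; nearly all actives have a fitted effect of over 55% in size.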 The following applies: LYMP2-019 lymphoblastoid cell line viability; series mostly up to 92.2 µM. In a few lines: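 AC50 values come from Hill-equation modelling of qHTS concentration-response curves, where viability is measured as luciferase-based ATP luminescence in the lymphoblastoid line after 24 hr compound exposure in complete culture medium.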

The nature of assay [9]: Cell Viability - LYMP2-010 (AID 981).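 Also: cells exposed to compound for 24 hours at 37 °C; % is scaled to controls: 0 for no effect and ±100 for the full control effect; nearly all actives have a fitted effect of over 55% in size.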 Conditions: LYMP2-010 lymphoblastoid cell viability, qHTS; series mostly up to 92.2 µM. The method, boiled down: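 This 24 hr viability screen uses LYMP2-010 lymphoblastoid cells, quantifies ATP via luciferase luminescence, and derives AC50 from Hill fits of qHTS concentration-response data.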
Assay [10] in a line: Cell Viability - LYMP2-024 (AID 988).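 Also: cells exposed to compound for 24 hr at 37 °C; plate controls were DMSO only for no effect and 92 µM tetraoctylammonium bromide for full effect; nearly all actives have a fitted effect of over 60% in size.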 Conditions: LYMP2-024 lymphoblastoid cell viability; series mostly up to 92.2 µM. In a few lines:
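Cells at 2500 per well received compound for 24 hr after a 5 hr settling period. Viability was scored by CellTiter-Glo luminescence, with AC50 from Hill fits.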

The nature of assay [11]: Cell Viability - LYMP2-026 (AID 989). Also: % is scaled to controls: 0 for no effect and ±100 for the full control effect; nearly all actives have a fitted effect of over 50% in size. The following applies: LYMP2-026 lymphoblastoid cell viability, qHTS; series mostly up to 92.2 µM. The method, boiled down:
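Acute toxicity screen in complete culture medium, with 24 hr compound exposure at 37 C. Viability read as cellular ATP via luciferase reaction, with tetraoctylammonium bromide (6.4pM to 92 uM) as positive control.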

Assay [12] is described as follows: Cell Viability - LYMP1-002 - Assay at 40 hr (AID 994).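 Also: 0% = DMSO only and full inhibition = 92 µM tetraoctylammonium bromide; nearly all actives have a fitted effect of over 60% in size.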 Conditions: LYMP1-002 lymphoblastoid cell viability; series mostly up to 92.2 µM. The method, boiled down:
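Concentration-dependent ATP loss after 40 hr treatment at 37 C defined toxicity; AC50 values were obtained by fitting the standard Hill equation.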

Assay [13] deals with Peroxisome proliferator-activated receptor gamma (Homo sapiens) (UniProt P37231). The experiment in a line: qHTS assay for small molecule agonists of peroxisome proliferator-activated receptor gamma signaling (AID 588536; active = well fitted curve in the direction sought with a large enough effect in the signal ratio, with a control signal flat, not every such curve was filed as active; the % refers to the signal ratio;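 also: 0% = DMSO basal wells and 100% = rosiglitazone at 2 µM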). Conditions: HEK293 PPARg-UAS-bla, beta-lactamase ratio, 16 h, percent of rosiglitazone response, DMSO as zero; series mostly up to 76.7 µM. The method, boiled down: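 Compound treatment: 16 h, 37 C, HEK293 GeneBLAzer cells. Detection: CCF4, 2 h RT. Values: Hill-fit EC50, efficacy as % of 2 uM rosiglitazone.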
Chain of Peroxisome proliferator-activated receptor gamma (Homo sapiens) (P37231 whole entry, looked up): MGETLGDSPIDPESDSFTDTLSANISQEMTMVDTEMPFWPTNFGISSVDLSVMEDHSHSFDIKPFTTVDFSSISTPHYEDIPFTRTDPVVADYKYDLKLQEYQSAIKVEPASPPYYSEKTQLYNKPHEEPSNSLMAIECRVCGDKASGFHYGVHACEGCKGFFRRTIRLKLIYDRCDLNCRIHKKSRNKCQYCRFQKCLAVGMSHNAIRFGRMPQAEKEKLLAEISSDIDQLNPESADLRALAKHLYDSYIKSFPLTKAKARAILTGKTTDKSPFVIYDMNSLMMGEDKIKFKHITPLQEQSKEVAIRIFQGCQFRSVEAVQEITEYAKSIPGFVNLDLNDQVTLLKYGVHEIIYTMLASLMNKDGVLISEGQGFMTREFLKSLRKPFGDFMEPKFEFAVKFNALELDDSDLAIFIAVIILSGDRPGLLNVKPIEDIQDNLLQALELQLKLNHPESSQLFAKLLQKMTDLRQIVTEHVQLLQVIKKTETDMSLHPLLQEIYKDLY

Assay [14] is described as follows: qHTS assay for small molecule agonists of retinoid X receptor alpha signaling (AID 588544; calls by dose curve). Conditions: HEK293T RXRa-UAS-bla, beta-lactamase reporter, 18 h; 530 nm emission.
Assay [15] addresses Retinoic acid receptor RXR-alpha (Homo sapiens) (UniProt P19793). The description is as above. The following applies: HEK293T RXRa-UAS-bla, beta-lactamase reporter, 18 h; series mostly up to 76.7 µM.
Assay [16] concerns the target Thyroid hormone receptor beta (Homo sapiens) (UniProt P10828). The experiment in a line: qHTS assay for small molecule agonists of thyroid hormone receptor beta signaling (AID 588545; calls by dose curve). The following applies: TR-UAS-bla GripTite HEK 293, beta-lactamase ratio, agonist mode, 18 h; series mostly up to 76.7 µM. In a few lines: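 In this cell-based screen, titrated compounds act on HEK 293 cells held in medium with 2% charcoal/dextran FBS, NEAA and pyruvate for 18 hrs at 37 C. Responses are expressed relative to T3 (10 nM) as 100% and basal DMSO as 0%.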

The nature of assay [17]: qHTS assay for small molecule antagonists of retinoid X receptor alpha signaling (AID 588546).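 Also: cells stimulated with 9-cis-retinoic acid as agonist; % is scaled to controls: 0 for no effect and ±100 for the full control effect.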 Conditions: HEK293T RXRa-UAS-bla, beta-lactamase ratio, antagonist mode; measured here: W530 green channel, cytotoxicity proxy. The method, boiled down: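 Beta-lactamase reporter inhibition, read as CCF4 fluorescence ratio (ex 405, em 460/530 nm) after 2 h at RT. HEK293T UAS-bla cells, 2500/well, were stimulated with 9-cis-RA at 500 or 100 nM final alongside test compound for 18 h at 37 C.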

Assay [18] addresses Tumor necrosis factor (Homo sapiens) (UniProt P01375). The experiment in a line: qHTS assay to identify small molecules that stimulate Tumor Necrosis Factor-alpha (TNF-alpha) secretion (AID 651757; active = well fitted curve in the direction sought with a large enough effect in the signal ratio; the % refers to the signal ratio; also: 0% is about no effect). Conditions: Human cells, HTRF 665/615 ratio; series mostly up to 92.2 µM. The method, boiled down:
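Using 3000 THP-1 cells per well, compounds and controls were applied for 17 hrs at 37 C. Detection followed with two labeled anti-TNF-alpha antibodies (cryptate donor, XL665 acceptor) for 3 hr at room temperature, measured by TR-FRET.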

The nature of assay [19]: qHTS assay for small molecule antagonists of the retinoid-related orphan receptor gamma (ROR-gamma) signaling pathway - cell viability counter screen (AID 720652; active = well fitted curve in the direction sought with a large enough effect in the repeat runs; an effect the other way counts as inactive or inconclusive;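 also: CHO reporter cells with doxycycline-induced ROR-gamma expression; compound exposure lasted 16 hr before ATP read; % is scaled to controls: 0 for no effect and ±100 for the full control effect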). The following applies: RORgamma reporter cell line viability counter screen; series mostly up to 92.2 µM. The method, boiled down:
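ATP-based viability readout in the ROR-gamma reporter CHO cells after 16 hr compound exposure under doxycycline induction.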

Assay [20] deals with Nuclear receptor subfamily 1 group I member 2 (Rattus norvegicus) (UniProt Q9R1A7). Kind of assay: qHTS assay for small molecule activators of the rat pregnane X receptor (rPXR) signaling pathway (AID 651751; call rule not given here; also: 0% is about no effect). The following applies: rPXR reporter cells, luciferase (One-Glo), 24 h.
Chain of Nuclear receptor subfamily 1 group I member 2 (Rattus norvegicus) (Q9R1A7 whole entry, looked up): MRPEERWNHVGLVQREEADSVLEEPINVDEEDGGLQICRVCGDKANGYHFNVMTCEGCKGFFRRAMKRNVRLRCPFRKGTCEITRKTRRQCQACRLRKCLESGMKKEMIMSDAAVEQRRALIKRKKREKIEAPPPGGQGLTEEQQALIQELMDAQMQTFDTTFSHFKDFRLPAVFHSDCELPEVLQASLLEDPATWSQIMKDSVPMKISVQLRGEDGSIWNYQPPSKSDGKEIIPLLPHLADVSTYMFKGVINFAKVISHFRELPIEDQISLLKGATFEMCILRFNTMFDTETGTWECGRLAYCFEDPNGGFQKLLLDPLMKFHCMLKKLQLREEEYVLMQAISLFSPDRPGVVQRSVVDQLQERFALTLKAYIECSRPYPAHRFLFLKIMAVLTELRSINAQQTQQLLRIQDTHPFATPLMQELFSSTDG

“And” between values parts separate entries of the source, which are not always exact repeats. Equal entries are not always repeated. Results filed as inconclusive are left out. The source made the active and inactive calls. Unless noted, calls follow the shape of the dose curve; as a rule, active = well fitted curve in the direction sought with a large enough effect; inconclusive = small, poorly fitted or top-dose-only effect, or another doubt; inactive = no such curve, though single readings can be large; an effect the other way counts as inactive or inconclusive.

Chain of Cytochrome P450 3A4 (Homo sapiens) (P08684 whole entry, looked up): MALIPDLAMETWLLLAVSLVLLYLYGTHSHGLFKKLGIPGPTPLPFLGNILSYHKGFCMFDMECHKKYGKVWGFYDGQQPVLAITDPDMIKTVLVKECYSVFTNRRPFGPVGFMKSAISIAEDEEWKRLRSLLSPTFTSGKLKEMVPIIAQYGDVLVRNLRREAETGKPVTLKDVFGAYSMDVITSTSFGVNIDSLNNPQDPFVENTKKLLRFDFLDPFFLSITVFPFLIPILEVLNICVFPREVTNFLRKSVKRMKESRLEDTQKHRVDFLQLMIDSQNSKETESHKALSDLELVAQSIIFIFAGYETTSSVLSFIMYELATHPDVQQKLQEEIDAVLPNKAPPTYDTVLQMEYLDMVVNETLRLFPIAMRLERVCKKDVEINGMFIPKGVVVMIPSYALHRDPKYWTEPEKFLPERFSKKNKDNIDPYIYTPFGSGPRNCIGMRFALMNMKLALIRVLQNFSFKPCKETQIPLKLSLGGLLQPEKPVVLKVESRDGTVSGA
Chain of Tumor necrosis factor (Homo sapiens) (P01375 whole entry, looked up): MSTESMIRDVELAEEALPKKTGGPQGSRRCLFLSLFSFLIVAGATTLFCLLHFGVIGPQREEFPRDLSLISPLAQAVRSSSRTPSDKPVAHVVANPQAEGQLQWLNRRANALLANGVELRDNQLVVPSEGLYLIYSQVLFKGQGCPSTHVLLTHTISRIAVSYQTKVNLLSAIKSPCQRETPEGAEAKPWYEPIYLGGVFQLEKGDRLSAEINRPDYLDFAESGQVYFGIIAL
Chain of Retinoic acid receptor RXR-alpha (Homo sapiens) (P19793 whole entry, looked up): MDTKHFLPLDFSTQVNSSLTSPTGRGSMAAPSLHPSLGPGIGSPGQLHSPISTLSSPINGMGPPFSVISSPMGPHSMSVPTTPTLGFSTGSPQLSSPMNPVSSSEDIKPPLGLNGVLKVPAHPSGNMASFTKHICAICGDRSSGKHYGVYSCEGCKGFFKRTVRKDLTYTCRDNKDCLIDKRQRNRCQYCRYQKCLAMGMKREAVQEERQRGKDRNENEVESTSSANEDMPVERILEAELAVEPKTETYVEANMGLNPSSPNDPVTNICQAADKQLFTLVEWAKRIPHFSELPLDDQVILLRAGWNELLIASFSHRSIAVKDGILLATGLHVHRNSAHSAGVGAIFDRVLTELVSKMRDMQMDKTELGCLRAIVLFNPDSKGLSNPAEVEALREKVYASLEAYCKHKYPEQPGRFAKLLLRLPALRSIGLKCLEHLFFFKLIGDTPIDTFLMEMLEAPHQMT
Chain of Thyroid hormone receptor beta (Homo sapiens) (P10828 whole entry, looked up): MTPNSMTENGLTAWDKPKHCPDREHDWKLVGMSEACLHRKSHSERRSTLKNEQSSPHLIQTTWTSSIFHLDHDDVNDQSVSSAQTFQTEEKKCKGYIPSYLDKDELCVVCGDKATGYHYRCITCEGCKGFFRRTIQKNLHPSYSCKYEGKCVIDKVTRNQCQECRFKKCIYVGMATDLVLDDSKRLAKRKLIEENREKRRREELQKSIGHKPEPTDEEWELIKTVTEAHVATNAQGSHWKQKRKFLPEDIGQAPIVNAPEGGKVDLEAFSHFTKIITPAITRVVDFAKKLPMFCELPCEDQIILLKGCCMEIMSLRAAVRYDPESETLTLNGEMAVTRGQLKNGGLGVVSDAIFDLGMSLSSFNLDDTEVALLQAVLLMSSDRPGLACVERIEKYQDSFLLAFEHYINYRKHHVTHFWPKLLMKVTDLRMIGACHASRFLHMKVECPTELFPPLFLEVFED

As to `CCCCCCCCCCCOC(=O)c1ccccc1C(=O)OCCCCCCCCCCC`, the Potency in assay [1] and in assay [2] was > 92 µM (inactive) throughout. For the same molecule, the Potency entry in assay [3], in assay [4], in [5], in assay [6], in assay [7] and in assay [8] was “inactive” throughout. For the same molecule, the Potency result in assay [9], in assay [10], in assay [11], in assay [12], in assay [16] and in [19] was “inactive” each time. Moreover, the result in assay [13], in assay [15] and in assay [18] was inactive. Also, the max response in assay [14] is -1.51%; in [17], 5.25%; in [20] it was 1.44% (inactive).

Turning to `C[N+](=O)[O-]`, the Potency in assay [1] and in assay [2] was > 92 µM (inactive) each time. Moreover, the Potency entry in assay [3], in [4], in assay [5], in [6], in [7] and in assay [8] was “inactive” each time. In addition, the Potency result in assay [10], in assay [11], in [12], in [16] and in assay [19] was “inactive” throughout. For the same molecule, the outcome in [13], in assay [15] and in assay [18] was inactive. Besides, the max response in [14] was -4.73%; in assay [17] it was -7.25%.

`Clc1cccc(Cl)c1`: the Potency in assay [2] is > 92 µM (inactive). Besides, the Potency result in assay [3], in assay [4], in assay [5], in assay [6], in assay [7] and in assay [8] was “inactive” throughout. The Potency result in [9], in assay [10], in [11], in assay [12] and in assay [16] was “inactive” in each case. Besides, the result in assay [13], in [15] and in [18] was inactive. Further, the max response in [14] was 5.35%; in [17], -14.2%; in [20] it was 1.78% (inactive).

Take `COP(=S)(OC)SCn1nnc2ccccc2c1=O`: the Potency was > 92 µM (inactive) in [1], 15.8 µM (active) in [3] and 7.94 µM (active) in assay [5]. For the same molecule, the Potency result in assay [6], in assay [7], in assay [8], in assay [9], in [10] and in [11] was “inactive” throughout. Besides, the Potency entry in [12], in assay [16] and in [19] was “inactive” throughout. Further, the result in assay [13] and in assay [18] was inactive. In addition, the max response in assay [20] was 0.903% (inactive) and 4.17% (inactive).

With `CC(=O)NNc1ccccc1`, the Potency in assay [1] and in assay [2] was > 92 µM (inactive) in each case. The Potency result in assay [3], in [4], in assay [7], in assay [8], in assay [9] and in assay [10] was “inactive” throughout. In addition, the Potency result in assay [11], in assay [12], in assay [16] and in assay [19] was “inactive” throughout. Also, the result in assay [13] and in assay [18] was inactive. The max response was -2.14% in [17] and -6.67% (inactive) in assay [20].

In the case of `CCOP(=O)(OCC)OCC`, in assay [2], the Potency is > 92 µM (inactive). Besides, the Potency result in assay [3], in assay [4], in assay [5], in [6], in assay [7] and in assay [8] was “inactive” throughout. The Potency entry in assay [9], in [10], in assay [11], in [12], in [16] and in assay [19] was “inactive” in each case. For the same molecule, the outcome in [13], in assay [15] and in assay [18] was inactive. Besides, the max response in [14] is -8.04% and -7.35%; in assay [17], 9.41% and -13.4%; in assay [20], 0.98% (inactive) and -0.959% (inactive).

As for `Cc1ccc(N)cc1Cl`, the Potency in [1] and in assay [2] was > 92 µM (inactive) in each case. For the same molecule, the Potency entry in assay [3], in assay [4], in assay [6], in assay [7], in assay [8] and in assay [9] was “inactive” throughout. The Potency entry in [10], in [11], in [12], in [16] and in assay [19] was “inactive” each time. Moreover, the outcome in [13], in assay [15] and in assay [18] was inactive. The max response was -18.1% in assay [14] and -6.83% in assay [17].

(Values after PubChem BioAssay (NCATS).)
